Source: PubChem BioAssay (EPA / NIEHS)
Results filed as inconclusive are left out. Activity calls are given as the source filed them. How the source made its calls: active means hit-call score of the fitted dose curve at least 0.9, where 1 is the maximum; inconclusive means response in the unintended direction; inactive means score below 0.9.

read-out: ABC Transporter (ABCB11), ABCB11 (gene 8647); assay: CLD_ABCB11_6hr: CellzDirect (CLD) Gene Expression Assay for ABC Transporter (ABCB11) at 6 hours (AID 2283675);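 further: hits raise ABCB11 mRNA level so AC50 marks induction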
Procedure: CLD_6hr is a cell-based, multiplexed-readout assay that uses hepatocyte, a human liver primary cell, with measurements taken at 6 hours after chemical dosing in a 96-well plate.CLD_ABCB11_6hr is one of 16 assay component(s) measured or calculated from the CLD_6hr assay. It is designed to make measurements of mRNA induction, a form of inducible reporter, as detected with chemiluminescence signals by Quantitative Nuclease Protection Assay (qNPA) technology.Data from the assay component CLD_ABCB11_6hr was analyzed at the endpoint, CLD_ABCB11_6hr, in the positive analysis fitting direction relative to DMSO as the negative control and baseline of activity. Using a type of inducible reporter, gain-of-signal activity can be used to understand changes in the reporter gene as they relate to the gene ABCB11. Furthermore, this assay endpoint can be referred to as a primary readout. To generalize the intended target to other relatable targets, this assay endpoint is annotated to the transporter intended target family, where subfamily is ABC transporter.
Human hepatocyte cultures were treated daily for two consecutive days with fresh dosing solutions containing appropriate concentrations of the 320 ToxCast chemicals (chemical identities were blinded to CellzDirect and other ToxCast collaborators), vehicle control (0.2% DMSO), and positive control inducers as summarized in Table 1. Due to the large number of treatment groups and chemicals examined, the ToxCast chemicals were divided into two groups (spanning two independent cultures of hepatocytes from separate donor preparations (Hu778: ToxCast plates 1 and 2; Hu776: ToxCast plates 3 and 4). Each preparation of human hepatocyte cultures was treated with respective vehicle control, medium only control, set of six positive controls/reference chemicals for the five hepatic receptor pathways, and a subset of eight of the ToxCast chemicals (indoxacarb, pyrithiobac-sodium, norflurazon, cyhalofop-butyl, methomyl, thiram, acetochlor, and propiconazole). These replicate data, coupled with internal replicates designed within the blinded ToxCast chemical library, provided additional data to evaluate interindividual differences between hepatocyte preparations and their potential impact on chemical profiles.Cell morphology and integrity were evaluated using phase-contrast microscopy as an indicator of hepatocyte cell health (Tyson & Green, 1987). Cultures for each treatment group (i.e., media, vehicle [0.2% DMSO], positive control inducers [multiple concentrations], and the ToxCast chemicals [multiple concentrations]) were observed and cell morphology was assessed relative to vehicle control cultures at each harvest time point (0, 6, 24, or 48 h). […] Images were evaluated at the conclusion of the study to assess changes in cell integrity and account for the effects of chemical exposure on uncharacteristic changes in concentration-dependent gene expression profiles. The results from these determinations of apparent cytotoxicity were annotated (yes/no) alongside the corresponding qNPA data for reference.At the conclusion of each treatment period, hepatocyte cultures (96-well) were washed with 1 volume of HBSS, lysed by addition of 25 ul ArrayPlate lysis buffer (HTG, Tucson, AZ), and 70 ul/well of Denaturation Oil, denatured by incubation at 95C for 10 min, and frozen at approximately -70C until analysis by nuclease protection assay (qNPA) (Roberts et al., 2007). For qNPA analysis, cell lysates were thawed at 50C for approximately 30 min, qNPA probes were added, and samples were incubated at 95C for 10 min to begin the detection process by denaturing the target RNA, dissociating the duplexes and secondary structure hybridization. At the conclusion of the hybridization period, S1 nuclease reagent was added to each sample to digest all nonprotected nucleotides at 50C for 60-90 min. […]

SMILES	outcome	AC50
CC(C)N(C(=O)SCC(Cl)=C(Cl)Cl)C(C)C	inactive	
CCCSP(=O)(OCC)SCCC	inactive	
CCCCOC(=O)c1ccccc1C(=O)O	inactive	
CN1COCN(Cc2cnc(Cl)s2)C1=N[N+](=O)[O-]	inactive	
CC1=NNC(=O)N(/N=C/c2cccnc2)C1	inactive	
CCOC(=O)COc1cc(-c2nn(C)c(OC(F)F)c2Cl)c(F)cc1Cl	inactive	
CCc1cccc(CC)c1N(COC)C(=O)CCl	inactive	
CCOP(=S)(OCC)SCCSCC	inactive	
CCOP(=S)(OCC)Oc1cc(C)nc(C(C)C)n1	inactive	
CN(C)NC(=O)CCC(=O)O	inactive	
CC(COc1ccc(Oc2ccccc2)cc1)Oc1ccccn1 (stereo not given)	inactive	
CC(Oc1cccc(Cl)c1)C(=O)O (stereo not given)	inactive	
CCOC(=O)CC(SP(=O)(OC)OC)C(=O)OCC (stereo not given)	inactive	
CON=C(C(=O)OC)c1ccccc1CON=C(C)c1cccc(C(F)(F)F)c1	inactive	
CCNc1nc(Cl)nc(NC(C)(C)C#N)n1	inactive	
CC(C1CC1)C(O)(Cn1cncn1)c1ccc(Cl)cc1 (stereo not given)	inactive	
CC(C)[C@H](C(=O)O[C@H](C#N)c1cccc(Oc2ccccc2)c1)c1ccc(Cl)cc1	inactive	
Nc1nc(N)nc(NC2CC2)n1	inactive	
CCOP(=S)(Oc1cnc(C(C)(C)C)nc1)OC(C)C (stereo not given)		27.4 µM (active)
COc1cccc(C(=O)NN(C(=O)c2cc(C)cc(C)c2)C(C)(C)C)c1C	inactive	

SMILES	outcome	AC50
COP(=O)(OC)OC(Br)C(Cl)(Cl)Br (stereo not given)	inactive	
C[Si](Cn1cncn1)(c1ccc(F)cc1)c1ccc(F)cc1	inactive	
C[N+]1(C)CCCCC1	inactive	
O=C(O)c1cc(Oc2ccc(C(F)(F)F)cc2Cl)ccc1[N+](=O)[O-]	inactive	
CCOP(=O)(SC(C)CC)N1CCSC1=O (stereo not given)	inactive	
CCOP(=S)(OCC)Oc1ccc2c(C)c(Cl)c(=O)oc2c1	inactive	
CCCOCC(=Nc1ccc(Cl)cc1C(F)(F)F)n1ccnc1	inactive	
O=[N+]([O-])c1cc(C(F)(F)F)c(Cl)c([N+](=O)[O-])c1Nc1ncc(C(F)(F)F)cc1Cl	inactive	
CC[C@H](C)[C@H]1O[C@]2(C=C[C@@H]1C)C[C@@H]1C[C@@H](C/C=C(\C)[C@@H](O[C@H]3C[C@H](OC)[C@@H](O[C@H]4C[C@H](OC)[C@@H](NC)[C@H](C)O4)[C@H](C)O3)[C@@H](C)/C=C/C=C3\CO[C@@H]4[C@H](O)C(C)=C[C@@H](C(=O)O1)[C@]34O)O2	inactive	
CCC(CC)Nc1c([N+](=O)[O-])cc(C)c(C)c1[N+](=O)[O-]	inactive	
Nc1c(Cl)cc([N+](=O)[O-])cc1Cl	inactive	
CCc1cnc(C2=NC(C)(C(C)C)C(=O)N2)c(C(=O)O)c1 (stereo not given)	inactive	
CCC(=O)Nc1ccc(Cl)c(Cl)c1	inactive	
C=C(C)[C@H]1Cc2c(ccc3c2O[C@@H]2COc4cc(OC)c(OC)cc4[C@@H]2C3=O)O1	inactive	
CNc1cnn(-c2cccc(C(F)(F)F)c2)c(=O)c1Cl	inactive	
CC1(C(=O)Nc2ccc(O)c(Cl)c2Cl)CCCCC1	inactive	
CCOP(=S)(OCC)OC(Cl)C(Cl)(Cl)Cl (stereo not given)	inactive	
N#CSCSC#N	inactive	
CCOP(=O)(OCC)Oc1cc(C)nc(C(C)C)n1	inactive	
CNC(=O)ON=C(C)SC	inactive	
